This is an account of results in PMC4336329 (PLoS ONE, 2015).

The whole screen tested about 310,000 compounds, of which about 14,000 (4.5%) showed an effect of 50% or more. Effects have a minus sign here. Only a selection was taken, and strong results are over-represented in it overall.
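Further: peak tail current of the secondary pulse compared with the same well before compound.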

Chain of human ether-à-go-go-related gene (hERG) potassium channel (Q12809 whole entry, looked up): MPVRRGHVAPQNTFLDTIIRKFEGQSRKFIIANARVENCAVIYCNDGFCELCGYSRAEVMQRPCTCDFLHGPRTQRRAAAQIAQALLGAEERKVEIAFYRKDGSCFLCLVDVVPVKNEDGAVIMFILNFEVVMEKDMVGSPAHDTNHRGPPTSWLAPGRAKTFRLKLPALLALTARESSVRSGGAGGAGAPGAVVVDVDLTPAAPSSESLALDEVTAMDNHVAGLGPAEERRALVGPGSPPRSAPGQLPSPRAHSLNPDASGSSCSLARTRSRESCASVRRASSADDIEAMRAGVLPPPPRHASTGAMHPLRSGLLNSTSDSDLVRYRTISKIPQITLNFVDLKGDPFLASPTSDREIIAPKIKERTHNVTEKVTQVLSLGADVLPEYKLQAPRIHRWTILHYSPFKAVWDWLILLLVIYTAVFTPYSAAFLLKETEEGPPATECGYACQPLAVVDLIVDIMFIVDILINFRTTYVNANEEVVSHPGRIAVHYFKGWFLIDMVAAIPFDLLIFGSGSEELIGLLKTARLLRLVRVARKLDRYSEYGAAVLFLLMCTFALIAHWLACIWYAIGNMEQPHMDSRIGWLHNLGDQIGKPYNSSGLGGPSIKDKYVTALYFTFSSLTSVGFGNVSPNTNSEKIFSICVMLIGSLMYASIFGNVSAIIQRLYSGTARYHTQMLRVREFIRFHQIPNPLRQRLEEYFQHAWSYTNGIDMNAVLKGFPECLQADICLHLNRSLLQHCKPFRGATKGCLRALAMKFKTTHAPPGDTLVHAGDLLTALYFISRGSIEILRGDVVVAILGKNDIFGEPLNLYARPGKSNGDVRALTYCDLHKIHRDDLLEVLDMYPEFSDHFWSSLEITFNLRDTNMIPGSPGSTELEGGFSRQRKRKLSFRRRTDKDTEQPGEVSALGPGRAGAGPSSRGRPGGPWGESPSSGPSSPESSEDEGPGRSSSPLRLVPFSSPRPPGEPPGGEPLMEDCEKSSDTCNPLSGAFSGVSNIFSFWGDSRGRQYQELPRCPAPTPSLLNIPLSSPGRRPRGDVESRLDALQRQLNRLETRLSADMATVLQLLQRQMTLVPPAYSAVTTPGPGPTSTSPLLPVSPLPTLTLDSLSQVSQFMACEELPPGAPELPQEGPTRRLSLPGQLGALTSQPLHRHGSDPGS

This experiment addresses human ether-à-go-go-related gene (hERG) potassium channel (human, UniProt Q12809). Description: primary screen, population patch clamp on CHO cells stably expressing hERG; higher = less effect of the substance.
`COc1ccccc1CNC(=O)c1cc(-c2ccncc2)nc2c(Cl)cccc12`: the “hERG current change (%, negative = inhibition) at 10uM” value worked out at 10.5%.
Next, `CCOc1cc(/C=N/NC(=O)c2cccnc2)ccc1OCC(=O)N(C)C`: 19.3%; `O=C(Cc1cccs1)Nc1nc(-c2ccc(F)cc2F)cs1`: -4.34%; `Cc1ccc(NC(=O)CN2CCC(NC(=O)c3cccc(F)c3)CC2)cc1C`: -41.3%.
In the case of `CCOC(=O)C1(C)NC(c2ccco2)C2C(=O)N(C)C(=O)C21` (centres unmarked) it was 13.6%; in that of `c1ccc2c(CN3CCCCCCC3)c[nH]c2c1`, -22.4%; in that of `O=C(NCc1cccs1)c1cc2c(s1)CS(=O)(=O)C2`, -0.732%.
For `COc1ccc(NC(=O)CCN2CCN(S(=O)(=O)c3ccc(OC)cc3)CC2)cc1`, the “hERG current change (%, negative = inhibition) at 10uM” value was -25%.
Next, `CCCCC(=O)Nc1cccc(NC(=S)NC(=O)C(C)C)c1`: 3.44%; `CSc1nc(C)c2c(n1)N(c1ccc(F)cc1)CC2`: 19.8%; `CN(C[C@H](Cc1ccccc1)N(C[C@H](Cc1ccccc1)N(CC1(c2ccccc2)CC1)N=O)N=O)N=O.[Na+]`: 12.8%.
On to `O=C(Nc1ccc(CN2CCCCC2)cc1)c1ccc(Br)o1`, for which the “hERG current change (%, negative = inhibition) at 10uM” value is given as -33%.
In the case of `CCN1C(=O)/C(=C/c2ccc3c(c2)CCN3CCCCl)C(=O)NC1=S` it was -3.76%; in that of `CCOc1ccc(C(=O)N2CCC3(CC2)NCCc2[nH]cnc23)cc1OCC`, 22.6%.
In the case of `O=C(NCc1ccccc1)C1=C[C@@H](c2csc3ccccc23)C[C@@H](OCCCCO)O1` it was -69%; in that of `COc1ccccc1OC(C)C(=O)N1CC(=O)Nc2ccccc21` (centres unmarked), 15.8%.
As to `Cc1ccc(C(=O)N/C(=C\c2ccc(-c3cc(Cl)ccc3Cl)o2)C(=O)NCc2cccnc2)cc1`, the “hERG current change (%, negative = inhibition) at 10uM” value is 2.81%.
In the case of `Cc1cccc(N2CCN(Cc3nc(-c4cccc(Oc5ccccc5)c4)oc3C)CC2)n1` it was 4.13%; in that of `COc1c(C)cc(C(=O)C2CCCN(Cc3ccc(Oc4ncccn4)cc3)C2)cc1C` (centres unmarked), -68.9%; in that of `CC(=O)Nc1ccc(S(=O)(=O)N2CCCC(C(=O)N3CCN(c4ccccc4)CC3)C2)cc1` (centres unmarked), -50.9%.
As for `O=C(CSCc1ccc([N+](=O)[O-])cc1)Nc1ccccc1C(=O)O`, the “hERG current change (%, negative = inhibition) at 10uM” value is recorded as 24.7%.
Next, `CC1(C(=O)N2CCOCC2)CCCCC1`: 11.6%; `COc1cc(CNC(=O)c2ccc3c(c2)S(=O)(=O)c2ccccc2C3=O)cc(OC)c1`: -0.0926%; `COc1ccc(-c2cc(=[NH+]c3cccc(C(=O)O)c3)c3cc(C)ccc3o2)cc1.[O-][Cl+3]([O-])([O-])[O-]`: -0.536%.
Next, `CCc1ccccc1NC(=O)COC(=O)c1c(C)nsc1NC`: -2.87%; `COc1ccc(CNC(=O)[C@H](C)N2C(=O)N3CCc4c([nH]c5ccc(OC)cc45)[C@@]3(C)C2=O)cc1`: 9.36%.
